# Experimental data from PubChem BioAssay (NCATS).
# Records with an inconclusive call do not appear. Where a call stands in place of a potency, no number is given. The source made the active and inactive calls. The call rests on the fitted dose curve; in most records, active means well fitted activation curve with a large enough effect; inconclusive means small, poorly fitted or top-dose-only effect; inactive means flat fitted curve, though single readings scatter.
# Experiment: qHTS for Activators of p53 Stress Response Pathway screened against the NCATS CANVASS Library (AID 1347388)
# Settings: p53RE-bla HCT-116, beta-lactamase reporter, 16 h; series mostly up to 46.1 µM
# Description: Natural products and their derivatives continue to be wellsprings of nascent therapeutic potential. However, many laboratories have limited resources for biological evaluation, leaving their previously isolated or synthesized compounds largely or completely untested. To address this issue, the Canvass library of natural products was assembled (https://tripod.nih.gov/canvass), in collaboration with academic and industry researchers, for quantitative high-throughput screening (qHTS) across a diverse set of cell-based and biochemical assays. The pure (>85% purity by liquid chromatography/mass spectrometry [LC/MS]) Canvass library of 346 natural products were submitted by 45 academic laboratories and companies around the world. We collected pure natural products to circumvent deconvolution and structure elucidation due to time and resource limitations. The library was formatted into 1536-well plates and evaluated in 50 qHTS (in an 11-pnt concentration series) bioassays with broad scope of disease-relevant mechanisms. The resulting data set from 50 different assays was then systematically analyzed to identify overall trends and specific natural products with interesting biological activities. Reported herein are the results of each individual qHTS and their corresponding assay protocol. This assay measures compound activation of the p53 signaling pathway in cells using a beta-lactamase reporter gene. The p53RE-bla HCT-116 cell line (Invitrogen) contains a stably integrated beta-lactamase reporter gene under control of the p53 response elements. The activation of the report gene under culture conditions can be detected by fluorescence intensity. National Center for Advancing Translational Sciences (NCATS), Rockville, MD National Institute of Health (NIH), Bethesda, Maryland
# p53-screen protocol: 1. In black-clear bottom 1536-well plate, 5 uL of p53RE-bla HCT-116 cell suspension was dispensed using a Multidrop Combi (Thermo Fisher Scientific) at a final concentration of 4000 cells / well. 2. The assay plates were incubated for 5 hours at 37C, 5% CO2. 3. […] of compounds (in DMSO; columns 5-48), vehicle control DMSO, and positive control were pin transferred into the assay plates using the Kalypsis pin tool (Wako USA) equipped with a 1536-well pin heads. This yields a final CANVASS compound concentration of 0.4 nM - […]. 4. The assay plates were incubated for 16 hours at 37C, 5% CO2. 5. After incubation, 1 uL of CCF4 dye was added per well using the BioRAPTR dispenser 6. The plates were incubated for 2 hours at room temperature. 7. The fluorescence readout was obtained using the EnVision microplate reader (PerkinElmer) equipped with a 405 nm excitation and 460 nm and 530 nm emission filters. The ratio of 460 nm / 530 nm readout was calculated and used for data analysis. 8. To access cellular viability and compound toxicity, 4 uL of CellTiter-Glo was added to the wells using the BioRAPTR dispenser. 9. The assay plates were further incubated for 30 minutes at room temperature. 10. Luminescence signal was obtained using the ViewLux plate reader (PerkinElmer) using the clear emission filter and 1x binning, 2 second exposure settings.
# Potency means the concentration at half of the fitted maximal effect.
row,Structure (SMILES),Potency
1,CC=C1CN(C=O)[C@H]2C[C@@H]1[C@@H](C(=O)OC)[C@@]13CCOC21Nc1ccccc13 (some centres not stated),inactive
2,COc1ccc2c(c1)[nH]c1c(C)nccc12,21.5 µM (active)
3,CN(C)Cc1c[nH]c2ccccc12,inactive
4,CN1C(=O)[C@]23CC4C(C)(C)[C@@]5(C[C@@]41CN2CC[C@@]3(C)O)C(=O)Nc1c5ccc2c1OC=CC(C)(C)O2 (some centres not stated),inactive
5,CCN1C[C@]2(C)CC[C@H](O)[C@]34C1C(C[C@H]23)[C@@]12CC[C@H](CC14)[C@](O)(COC(=O)c1ccc(OC)c(OC)c1)[C@H]2O (some centres not stated),inactive
6,CNCCc1c[nH]c2ccccc12,inactive
7,C/C=C1/CN2CC[C@]34C(=Nc5ccccc53)[C@@H]2C[C@@H]1[C@H]4C(=O)OC,inactive
8,NCCc1ccccc1,inactive
9,CC(=O)N[C@H]1CCN2CCC[C@H]12,inactive
10,CC1=CC2CC[C@@H]3[C@@H](C)C[C@H](C)[C@@H](C1)N23 (some centres not stated),inactive
11,CC[C@@H]1CN2CC[C@@]3(O)C(=Nc4cccc(OC)c43)[C@@H]2C[C@@H]1/C(=C\OC)C(=O)OC,inactive
12,CCCCC[C@@H]1OC(=O)[C@@H](C)N(C)C(=O)[C@H](CCCCC)OC(=O)C(C)N(C)C(=O)[C@H](CCCCC)OC(=O)[C@@H](C)N(C)C(=O)[C@H](CCCCC)OC(=O)C(C)N(C)C1=O (some centres not stated),inactive
13,CCCC[C@@H]1CC[C@H]2CCCC(CCC)N12 (some centres not stated),inactive
14,CNCCc1ccccc1,inactive
15,CO[C@@H](/C=C/CC/C=C/C(=O)O)[C@@H](O)[C@H](C)[C@@H](O)/C(C)=C/[C@H](C)C(=O)CCCC1CC(=O)NC(=O)C1,inactive
16,COc1ccc(C23Oc4cc(OC)cc(OC)c4[C@](O)([C@H](c4ccccc4)C2C(=O)NCCCCNC(=O)c2ccccc2)[C@@H]3O)cc1 (some centres not stated),inactive
17,CO[C@@H](/C=C/CC/C=C/C(=O)O)[C@@H](O)[C@H](C)/C=C(\C)[C@@H](O)[C@H](C)C(=O)CCCC1CC(=O)NC(=O)C1,inactive
18,COc1ccc2c3c([nH]c2c1)C(C)=NCC3,18.6 µM (active)
19,CO[C@H](c1ccccc1)[C@H]1NC(=O)C(C)NC(=O)C(C[C@@H](C)CO)N(C)C(=O)[C@@H](C(O)c2cn(C(C)(C)C3CO3)c3ccccc23)NC(=O)C(C(C)C=C(C)C)NC(=O)C(CC(C)C)N(C)C(=O)C(C(C)C)NC1=O (some centres not stated),inactive
20,CNCCc1ccc(O)cc1,inactive
21,CC[N@@+]1([O-])C[C@]2(C)CC[C@@H](O)[C@@]34C5C[C@H]6CC[C@@]5(C(C[C@H]23)C41)[C@H](O)[C@@]6(O)CO (some centres not stated),inactive
22,COC(=O)C1=C2Nc3ccccc3[C@@]23CCN2CC(C(C)=O)C1C[C@H]23 (some centres not stated),inactive
23,CC1=CC(=O)C2=C(C)C[C@H](O)[C@@H]3[C@H](OC(=O)[C@@H]3C)[C@@H]12,inactive
24,CCN1C[C@]2(C)CC[C@@H](O)[C@]34C1[C@H](C[C@H]23)C12CCC(CC14)[C@](O)(CO)[C@H]2O (some centres not stated),inactive
25,C[C@]12CC(O)C3[C@@H](CCC4C[C@@H](O)CC[C@@]43CO)[C@@]1(O)CCC2C1=CC(=O)OC1 (some centres not stated),inactive
26,c1ccc2c3c([nH]c2c1)CNCC3,inactive
27,CCC[C@H]1CC[C@H]2[C@H](C)CCC[C@H]2N1,inactive
